Measured values published in PubChem BioAssay.
Unmarked numbers belong to inactive results. The rule behind the calls is not given here.

Target: Pantothenate synthetase (Mycobacterium tuberculosis (strain ATCC 25618 / H37Rv)) (UniProt P9WIL5)
Assay: Coupled enzyme confirmation of inhibitors against recombinant Mtb PanC (AID 375);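 note: 0% = full reaction with vehicle and 100% = no enzyme background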
Settings: coupled enzyme assay; at 10 µM, stronger effect = higher value

Chain of Pantothenate synthetase (Mycobacterium tuberculosis (strain ATCC 25618 / H37Rv)) (P9WIL5 whole entry, looked up): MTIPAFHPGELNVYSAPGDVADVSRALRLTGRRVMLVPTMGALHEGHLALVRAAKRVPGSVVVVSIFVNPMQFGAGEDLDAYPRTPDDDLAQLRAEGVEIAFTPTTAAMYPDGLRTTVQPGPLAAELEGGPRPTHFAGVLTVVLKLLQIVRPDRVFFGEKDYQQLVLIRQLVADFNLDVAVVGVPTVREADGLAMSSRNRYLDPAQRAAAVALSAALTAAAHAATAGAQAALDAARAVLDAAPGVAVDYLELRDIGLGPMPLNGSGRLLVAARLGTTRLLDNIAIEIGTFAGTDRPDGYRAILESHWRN

| SMILES | inhibition [%] |
| --- | --- |
| CSc1ccccc1NC(=O)c1cnc2n(c1=O)CCS2 | 7 |
| COCCCN1C(=O)C(O)=C(C(C)=O)C1c1ccccn1 (stereo not given) | 3 |
| CCOC(=O)N1CCN(C(=O)COc2ccc(S(=O)(=O)NC3CCCCC3)cc2C)CC1 | 2 |
| CCOC(=O)N1CCN(c2cc3nccnc3cc2F)CC1 | 6 |
| N[C@@H](Cc1ccccc1)c1nnc2sc(SCc3ccccc3)nn12 | 1 |
| CCc1cc2c(NCCC(=O)O)nc(C)nc2s1 | 1 |
| CCOC(=O)N1CCN(S(=O)(=O)c2cc(Cl)ccc2Cl)CC1 | 3 |
| Cc1ccc(C2/C(=C(/O)c3cnn(-c4ccccc4)c3C)C(=O)C(=O)N2CCN2CCOCC2)o1 (stereo not given) | 1 |
| Cn1nc(-c2ccc(N3CCCCC3)c(NC(=O)c3ccco3)c2)c2ccccc2c1=O | 0 |
| C=CCc1cc(OC)ccc1OCC(O)CN1CCN(c2ccc(OC)cc2)CC1 (stereo not given) | 1 |
| Cc1cc(NC(=O)CCOc2ccccc2)no1 | 0 |
| O=C(CCC(=O)c1cccs1)NCc1ccccc1 | 0 |
| CCOc1cc(S(=O)(=O)Nc2ccccn2)ccc1F | 0 |
| O=C(Nn1c(C2CC2)nc2ccccc2c1=O)c1ccco1 | 0 |
| Cc1c(C#N)sc2nc(-c3ccccc3)nc(N3CCCC3)c12 | 0 |
| COc1cccc(-c2cc3nc4c(c(N5CCC6(CC5)OCCO6)n3n2)CCCC4)c1 | 0 |
| O=C(CN1C(=O)COc2ccccc21)NCCCN1CCc2ccccc2C1 | 0 |
| Cc1c(NC(=O)CN2c3cccc4cccc(c34)S2(=O)=O)c(=O)n(-c2ccccc2)n1C | 0 |
| CCOC(=O)C1CCCN(C(=O)c2ccc3c(=O)n(CCOC)c(=S)[nH]c3c2)C1 (stereo not given) | 2 |
| O=C(Nc1nc(-c2ccc(S(=O)(=O)N3CCCCCC3)cc2)cs1)c1cccs1 | 0 |

| SMILES | inhibition [%] |
| --- | --- |
| CC1=C(C(=O)OCc2ccccc2)C(c2ccc(C)o2)C2=C(CCCC2=O)N1 (stereo not given) | 4 |
| COCCSc1ccccc1C(=O)Nc1cc(C)on1 | 5 |
| Cc1ccc(S(=O)(=O)NCCNC(=O)C2CCCNC2=O)cc1 (stereo not given) | 6 |
| Cc1cc(C)n(-c2cc(N3CCOCC3)ncn2)n1 | 1 |
| N#CC1=C(N)N(c2ccccc2)C(c2ccco2)C1(C#N)C#N (stereo not given) | 2 |
| Cc1cccn2c(=O)c3cc(C#N)c(=NC(=O)c4ccncc4)n(Cc4ccco4)c3nc12 | 0 |
| CCOc1cc(C(=O)N(C)c2ccccc2)cc(OCC)c1OCC | 1 |
| Cc1cc(=O)n(C)c(=O)n1CCCNc1ccccc1 | 2 |
| Cc1onc(-c2ccccc2)c1C(=O)NCCN1CCOCC1 | 3 |
| CCOC(=O)c1sc(NC(=O)COC(=O)Cn2cnc3ccccc32)c(C(=O)OCC)c1C | 3 |
| COc1ccc(C(=O)N2CCSC2=S)cc1OC | 0 |
| CN(C)c1ccc(NC(=O)CSCc2nc3c(nnn3Cc3ccc(F)cc3)c(=O)[nH]2)cc1 | 3 |
| N#Cc1c(-c2ccccc2)nc(SCc2nc(N)nc(N3CCCCC3)n2)[nH]c1=O | 9 |
| Cc1cc(=O)n(CC(C)C)c(O)c1C#N | 0 |
| Nn1c(SCC(=O)Nc2ccccc2)nnc1-c1cccnc1 | 0 |
| COc1ccc(OC)c2[nH]c(=O)c(CCNC(=O)CC(C)C)cc12 | 2 |
| CCOc1ccc(OCC)c(NC(=O)CN2CCN(C(=O)c3ccco3)CC2)c1 | 0 |
| Cc1ccc(C(=O)CSc2nnc(-c3cccnc3)n2N)cc1 | 5 |
| CCCn1c(N)c(C(=O)CSc2nnc(Cc3ccccc3)o2)c(=O)n(C)c1=O | 2 |
| COc1cccc(-n2c(CNc3ccc(F)cc3)nnc2SCC(N)=O)c1 | 0 |
